SMILES strings stand for the structures. Inconclusive results are not listed. Activity calls are given as the source filed them. The call rests on the fitted dose curve; in most records, active means well fitted inhibition curve with a large enough effect; inconclusive means small, poorly fitted or top-dose-only effect; inactive means flat fitted curve, though single readings scatter.

Common to all, as to experiment: qHTS profiling for inhibitors of Plasmodium falciparum proliferation (AID 504749); further: nearly all actives have a fitted effect of over 60% in size
Common to all, as to settings: P. falciparum in erythrocytes, SYBR Green DNA, 72 h; series mostly up to 28.7 µM
Background: In qHTS, concentration-response curves come from the screen itself.

One test relates to CP217. The method, boiled down:
(§1)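 P. falciparum-infected erythrocytes (0.3% parasitemia, 2.5% hematocrit final) were exposed to compounds for 72 h at 37 C in 5% CO2, then lysed with SYBR Green buffer overnight at room temperature; parasite DNA fluorescence was normalized to artemisinin and DMSO controls.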

For another test, the system named is CP237. In a few lines: as §1
In another test the test system is CP238. The method, boiled down:
as §1

The test system of another test is CP247. The method, boiled down: as §1
A further test has as its system CP250. The method, boiled down: as §1
The subject of the next test is CP252. In a few lines: as §1
A further test concerns CP256. In a few lines:
as §1

For the next test, the system named is CP260. In a few lines: as §1
Another test deals with CP262. The method, boiled down:
as §1

Another test deals with CP265. The method, boiled down:
as §1
Potency means the concentration at half of the fitted maximal effect.

`CC(O)C(O)[C@H]1CNc2nc(N)[nH]c(=O)c2N1` (stereo not given in full): the result with CP217, with CP238, in the test with CP247, in the test with CP250, in the test with CP252 and in the test with CP256 was inactive. Further, in the test with CP262, the molecule was called inactive. Also, the Potency result in the test on CP237, in the test on CP260 and in the test on CP265 was “inactive” throughout.

Turning to `c1ccc(C2CN3CCSC3=N2)cc1` (stereo not given), the figures for the Potency in the test on CP237, in the test on CP260 and with CP265 were 3.98 µM (active), 10 µM (active) and 4.47 µM (active), respectively. Further, in the test on CP262, the molecule was classed as inactive.

For `CCCCCCCCCCCCCCCCCCOC[C@H](COP(=O)([O-])OCC[N+](C)(C)C)OC`, the molecule was classed as inactive in the test on CP217, in the test with CP238, in the test with CP247, in the test on CP250, in the test with CP252 and in the test on CP256. Moreover, in the test on CP262, the call was inactive. Moreover, the Potency entry in the test with CP237 and in the test with CP265 was “inactive” throughout.

Take `CN1C2CCC1CC(OC(c1ccccc1)c1ccccc1)C2` (stereo not given): in the test with CP238, the molecule was classed as inactive. Moreover, the Potency result with CP265 was “inactive”.

Consider `CC(C)NC[C@H](O)COc1ccc(CC(N)=O)cc1`, for which the outcome in the test with CP217, with CP238, in the test with CP247, with CP250, in the test with CP252 and with CP256 was inactive. For the same molecule, the call with CP262 was inactive. The Potency entry in the test with CP237, in the test with CP260 and in the test with CP265 was “inactive” in each case.

`CCCCCCCCCCCCCCC[C@H](O)[C@H](N)CO`: the result in the test on CP217, with CP238, in the test on CP247, in the test on CP250, in the test on CP252 and with CP256 was inactive. In addition, the molecule was classed as inactive in the test with CP262. Further, the Potency result in the test on CP237, in the test on CP260 and with CP265 was “inactive” in each case.

Source of the values: PubChem BioAssay (NCATS).
